Here are results for ten molecules from PubChem BioAssay (NCATS).

The target of assay [1] is Alpha-galactosidase A (Homo sapiens) (UniProt P06280). In words: Counterscreen for Glucocerebrosidase Inhibitors: qHTS Assay for Human alpha-Galactosidase at pH 4.5 (AID 992). Also: 0% is about no effect. In outline: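 Enzyme at 2 nM final was combined with compound (0.7 nM to 77 uM) and 80 uM 4-methylumbelliferyl alpha-D-galactopyranoside in 50 mM citric acid, 0.005% Tween-20, pH 4.5. After 20 min at room temperature, fluorescence was read (Ex 365/Em 440 nm); AC50 came from Hill fits.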
Alpha-galactosidase A (Homo sapiens), sequence (P06280 whole entry, looked up): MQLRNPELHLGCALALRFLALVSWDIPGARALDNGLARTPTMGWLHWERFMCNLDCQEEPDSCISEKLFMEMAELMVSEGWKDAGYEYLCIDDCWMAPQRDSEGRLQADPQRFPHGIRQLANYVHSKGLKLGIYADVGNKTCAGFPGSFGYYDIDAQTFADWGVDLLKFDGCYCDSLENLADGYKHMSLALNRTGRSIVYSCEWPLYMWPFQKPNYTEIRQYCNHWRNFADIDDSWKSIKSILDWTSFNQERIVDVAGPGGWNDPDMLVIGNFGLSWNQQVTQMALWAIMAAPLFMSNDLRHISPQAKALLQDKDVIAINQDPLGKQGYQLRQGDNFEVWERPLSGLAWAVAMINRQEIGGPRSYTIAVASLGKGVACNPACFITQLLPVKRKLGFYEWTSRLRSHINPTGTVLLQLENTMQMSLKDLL

The target of assay [2] is alpha-glucosidase (Oryza sativa, rice) (UniProt Q653V4). Briefly: Counterscreen for Glucocerebrosidase Inhibitors: qHTS Assay for Rice alpha-Glucosidase at pH 5.0 (AID 997).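 Also: 0% = full activity with enzyme and -100% = basal without enzyme.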 In outline:
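Rice alpha-glucosidase (4 nM final) with 400 uM 4-methylumbelliferyl-alpha-D-glucopyranoside in citrate buffer pH 5.0, 20 min at room temperature, stopped at pH 10; fluorescence 365/440 nm, compounds 0.7 nM–77 uM, AC50 from Hill fits.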
(A counterscreen serves to expose hits that act by an unwanted route or on another target.)

Assay [3] in a line: qHTS Assay for Lipid Storage Modulators (AID 1519; calls by dose curve; as to activity change, negative = inhibition: % is scaled to controls: 0 for no effect and ±100 for the full control effect). Conditions: Drosophila S3 cells, BODIPY lipid droplet/cell ratio, laser cytometry, cells loaded with oleic acid. In outline:
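Cells seeded at 5,000 per well were treated with compounds over a concentration series and loaded with oleic acid (400 uM, as added). Lipid droplet fluorescence (488 nm excitation, 500-530 nm channel) was read by laser-scanning cytometry and normalized to 20 uM Triacsin C.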
On the technique in general: qHTS replaces the single test concentration by a dilution series.

Assay [4] deals with DNA repair nuclease/redox regulator APEX1 (Homo sapiens) (UniProt P27695). Briefly: qHTS Validation Assay for Inhibitors of the Human Apurinic/apyrimidinic Endonuclease 1 (APE1) (AID 1705;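 also: TAMRA fluorescence gain over two minutes as APE1 cuts a quenched THF abasic duplex; % is scaled to controls: 0 for no effect and ±100 for the full control effect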). Summed up:
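Endonuclease activity of human APE1 is followed as dequenching when the enzyme incises a tetrahydrofuran abasic site in a short duplex labelled 5'-TAMRA/3'-BHQ-2 (50 nM final), after 15 min enzyme–compound preincubation at room temperature.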

Assay [5] in a line: Counterscreen for APE1 Inhibitors: Fluorescent Dye Displacement Validation Assay (AID 1707).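 Also: plate controls were ThO with dsDNA and no compound for no effect and ThO without dsDNA for full effect.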 In outline: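 Thiazole Orange displacement from dsDNA: 250 nM ThO with 50 nM TAMRA-labelled abasic-site (tetrahydrofuran) duplex in 50 mM Tris-HCl pH7.5, 50mM NaCl, 2 mM MgCl2, 0.01% Tween-20. Loss of endpoint fluorescence (ex 480 nm, em 540 nm) flags DNA binders.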
Assay [6] has as its target Endonuclease 4 (Escherichia coli (strain K12)) (UniProt P0A6C1). In words: Counterscreen for APE1 Inhibitors: qHTS Validation Assay for Inhibitors of Endonuclease IV (AID 1708). Also: % is scaled to controls: 0 for no effect and ±100 for the full control effect. In outline: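 E. coli EndoIV at 2 nM final, preincubated 15 min at room temperature with compound, then 50 nM TAMRA/BHQ-2 THF abasic-site duplex added. Buffer: 50 mM Tris-HCl pH 7.5, 50 mM NaCl, 2 mM MgCl2, 1 mM DTT, 0.01% Tween-20. Kinetic fluorescence increase, third minus first read.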

A short description of assay [7]: qHTS for differential inhibitors of proliferation of Plasmodium falciparum line 7G8 (AID 1815).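 Also: parasite growth measured after three days of incubation.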 Also: potency is read from the fitted curve at half-maximal effect.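 As to activity change, negative = inhibition: plate controls were vehicle wells for no effect and reference inhibitor wells for full effect.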
Assay [8] in a line: qHTS for differential inhibitors of proliferation of Plasmodium falciparum line GB4 (AID 1816).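 Also: parasite growth measured after 72 h incubation.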 Also: potency is read from the fitted curve at half-maximal effect.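 As to activity change, negative = inhibition: 0% = vehicle DMSO and -100% = reference inhibitor.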 Conditions: Potency: Plasmodium falciparum GB4 proliferation inhibition.
Assay [9] in a line: qHTS for differential inhibitors of proliferation of Plasmodium falciparum line 3D7 (AID 1876). Also: potency is read from the fitted curve at half-maximal effect.
A short description of assay [10]: Cell Viability - LYMP2-012 (AID 982).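 Also: cellular ATP by luciferase luminescence where a drop means cytotoxicity; cells exposed to compound for one day before reading; 0% = DMSO only and full loss = 92 µM tetraoctylammonium bromide; nearly all actives have a fitted effect of over 55% in size.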
The nature of assay [11]: Cell Viability - LYMP2-014 (AID 983).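 Also: plate controls were DMSO only for no effect and 92 µM tetraoctylammonium bromide for full effect; nearly all actives have a fitted effect of over 50% in size.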 Summed up: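 Luminescent ATP signal (CellTiter-Glo, 30 min at room temperature) serves as the viability read-out after 24 hr compound exposure at 37 C. Cells were seeded at 2500 per well and settled 5 hr beforehand.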
Assay [12] can be described thus: Cell Viability - LYMP2-016 (AID 984).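 Also: cells exposed to compound for 24 hours at 37 °C; % is scaled to controls: 0 for no effect and ±100 for the full control effect; nearly all actives have a fitted effect of over 55% in size.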 In outline: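 Acute toxicity in a Coriell human lymphoblastoid line is scored as loss of intracellular ATP over 24 h of treatment in complete medium. CellTiter-Glo signal is fitted across concentrations with the Hill equation to give AC50.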
The nature of assay [13]: Cell Viability - LYMP2-018 (AID 985).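 Also: plate controls were DMSO only for no effect and tetraoctylammonium bromide at 92 µM for full effect; nearly all actives have a fitted effect of over 50% in size.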 Summed up:
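Luminescent ATP signal (CellTiter-Glo, read after 30 min at room temperature) reports viable cells after 24 hr compound treatment at 37 C. Concentration-response data were fitted to the standard Hill equation for AC50.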

Assay [14] can be described thus: Cell Viability - LYMP2-020 (AID 986).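 Also: plate controls were DMSO only for no effect and tetraoctylammonium bromide at 92 µM for full effect; nearly all actives have a fitted effect of over 55% in size.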 In outline:
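Luminescent ATP signal (CellTiter-Glo, 30 min at room temperature) is the read-out after 24 h compound treatment of lymphoblastoid cells at 37 C. AC50 values come from Hill-equation fits across concentrations.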

Assay [15] is described as follows: Cell Viability - LYMP2-022 (AID 987).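 Also: 0% = DMSO alone and full effect = tetraoctylammonium bromide at 92 µM; nearly all actives have a fitted effect of over 55% in size.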 Summed up: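 qHTS: human lymphoblastoid cells 2500/well; 5 hr 37 C; cpd added; 24 hr 37 C; CellTiter-Glo, 30 min RT; luminescence. AC50 via Hill fit; tetraoctylammonium bromide positive ctrl.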
Assay [16] is described as follows: Cell Viability - LYMP2-024 (AID 988).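 Also: plate controls were DMSO only for no effect and 92 µM tetraoctylammonium bromide for full effect; nearly all actives have a fitted effect of over 60% in size.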 Summed up:
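Steps: seed 2500 cells/well, 5 hr 37 C; add compound, 24 hr 37 C; add CellTiter-Glo, 30 min room temperature; read luminescence. AC50 derived by Hill modelling of concentration-dependent ATP loss.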

The nature of assay [17]: Cell Viability - LYMP2-026 (AID 989). Also: % is scaled to controls: 0 for no effect and ±100 for the full control effect; nearly all actives have a fitted effect of over 50% in size. Summed up:
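Luminescent ATP signal (CellTiter-Glo, 30 min room temperature) measures viable lymphoblastoid cells after 24 hr compound treatment at 37 C. Decreased ATP reflects acute toxicity; AC50 values come from Hill-equation modeling.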

A short description of assay [18]: Cell Viability - LYMP1-002 - Assay at 24 hr (AID 993). Also: % is scaled to controls: 0 for no effect and ±100 for the full control effect. Summed up: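 Cells plated 2500/well, 5 hr 37 C; compounds added, 24 hr 37 C; CellTiter-Glo added, 30 min RT; luminescence read. Tetraoctylammonium bromide positive control. Hill-equation AC50.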
The nature of assay [19]: Cell Viability - LYMP1-002 - Assay at 40 hr (AID 994).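 Also: 0% = DMSO only and full inhibition = 92 µM tetraoctylammonium bromide; nearly all actives have a fitted effect of over 60% in size.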 Summed up: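 Luminescent ATP signal served as the viability readout, with decreases taken as toxicity. Cells were treated with compounds across a concentration range for 40 hours at 37 C, and AC50 values came from standard Hill modeling.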
Where [20] appears, read: measured here: cell count channel max response.
[21] abbreviates: measured here: lipid channel max response.

Values joined by “and” are separate entries in the source; they are usually repeats but may differ in a detail not shown here. Identical values can stand only once. Inconclusive results are not listed. Active and inactive are the calls of the source. Unless noted, calls follow the shape of the dose curve; as a rule, active = well fitted curve in the direction sought with a large enough effect; inconclusive = small, poorly fitted or top-dose-only effect, or another doubt; inactive = no such curve, though single readings can be large; an effect the other way counts as inactive or inconclusive.

DNA repair nuclease/redox regulator APEX1 (Homo sapiens), sequence (P27695 whole entry, looked up): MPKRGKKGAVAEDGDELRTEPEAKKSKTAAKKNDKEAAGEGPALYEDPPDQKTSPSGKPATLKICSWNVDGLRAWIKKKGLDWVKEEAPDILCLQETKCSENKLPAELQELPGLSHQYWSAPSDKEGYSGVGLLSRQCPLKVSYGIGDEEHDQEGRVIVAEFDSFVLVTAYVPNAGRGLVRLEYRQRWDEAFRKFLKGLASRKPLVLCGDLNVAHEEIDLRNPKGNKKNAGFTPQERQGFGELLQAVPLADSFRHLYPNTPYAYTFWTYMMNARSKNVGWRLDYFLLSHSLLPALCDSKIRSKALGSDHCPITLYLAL

As for `Cc1ccc(=O)n(-c2ccccc2)c1`, the result in [1], in [2] and in [5] was inactive. Further, the activity change, negative = inhibition in [3] (at 57.5 µM (top of the series)) was 1.81% (inactive). Also, the max response worked out at 6.64% in assay [3] (setting [20]) and 9.28% in assay [3] (setting [21]). Besides, the Potency result in [4], in [6], in assay [7], in assay [8] and in assay [9] was “inactive” each time.

Turning to `CN=C(NC#N)NCCSCc1nc[nH]c1C`, the Potency entry in [10], in assay [13], in [14], in assay [15], in assay [16] and in [19] was “inactive” throughout. Further, the Potency result in [6], in [8] and in [9] was “inactive” in each case. In addition, the molecule was classed as inactive in assay [11], in [12], in assay [17], in assay [1], in assay [18] and in [2]. Besides, the result in assay [5] was inactive. For the same molecule, in [3] (at 57.5 µM (top of the series)), the activity change, negative = inhibition is 0.49% (inactive) and 5% (inactive). Besides, the max response in assay [3] (setting [20]) is 19.1% and 8.99%; in [3] (setting [21]), 19.5% and 21.3%.

As for `O=C1NCN(c2ccccc2)C12CCN(CCCC(c1ccc(F)cc1)c1ccc(F)cc1)CC2`, the call in assay [2] and in assay [5] was inactive. Besides, the activity change, negative = inhibition in assay [3] (at 25.7 µM (top of the series)) is -8.24% (inactive). For the same molecule, the max response is -19.4% in assay [3] (setting [20]) and -26.6% in assay [3] (setting [21]). Also, the Potency result in assay [4] is “inactive”. Further, the Potency was 4.47 µM (active) in assay [7], 8.91 µM (active) in [8] and 2 µM (active) in [9].

`COCCCC/C(=N\OCCN)c1ccc(C(F)(F)F)cc1`: the Potency entry in assay [4] and in assay [6] was “inactive” each time. Also, in assay [5], the outcome was inactive. The Potency in [7] is 10 µM (active); in assay [8] it was 5.62 µM (active).

Turning to `CCN(CC)CCNC(=O)c1ccc(NC(C)=O)cc1`, the molecule was classed as inactive in [1], in assay [2] and in assay [5]. The activity change, negative = inhibition in [3] (at 57.5 µM (top of the series)) is 5.92% (inactive) and 1.04% (inactive). Further, the max response is -2.69% and -11.3% in [3] (setting [20]); 6.2% and -12.1% in assay [3] (setting [21]). Also, the Potency entry in [4], in assay [6], in assay [7], in assay [8] and in assay [9] was “inactive” in each case.

`NC(=O)c1ncn([C@@H]2O[C@H](CO)[C@@H](O)[C@H]2O)c1O`: the Potency result in assay [4], in assay [6], in assay [7], in assay [8] and in assay [9] was “inactive” in each case. In assay [5], the call was inactive.

As for `CCNC(=O)N1CCN(CCCC(c2ccc(F)cc2)c2ccc(F)cc2)CC1`, the molecule was classed as inactive in assay [1], in assay [2] and in [5]. In assay [3] (at 57.5 µM (top of the series)), the activity change, negative = inhibition was -0.161% (inactive). Besides, the max response in [3] (setting [20]) was -45.7%; in [3] (setting [21]), -48.7%. Also, the Potency result in assay [4] was “inactive”. In addition, the Potency in assay [7] is 1.58 µM (active); in assay [8], 1.12 µM (active); in assay [9] it was 0.891 µM (active).

`CN1CCN(CC(=O)N2c3ccccc3C(=O)Nc3cccnc32)CC1`: the result in assay [1], in assay [2] and in [5] was inactive. Besides, the activity change, negative = inhibition in assay [3] (at 25.7 µM (top of the series)) was 1.33% (inactive); in [3] (at 57.5 µM (top of the series)) it was 2.91% (inactive) and 6.38% (inactive) and 1.02% (inactive). The Potency entry in assay [4], in assay [6], in [7], in assay [8] and in assay [9] was “inactive” throughout.

For the molecule `Fc1ccc(C(c2ccc(F)cc2)N2CCN(C/C=C/c3ccccc3)CC2)cc1`, in assay [3] (at 57.5 µM (top of the series)), the activity change, negative = inhibition was -1.34% (inactive). In addition, the max response in [3] (setting [20]) is 15.3%; in assay [3] (setting [21]), 15.1%. Moreover, the Potency result in assay [4] was “inactive”. Further, the result in assay [5] was inactive. The Potency in assay [7] was 3.98 µM (active); in [8], 4.47 µM (active); in assay [9], 12.6 µM (active).

On to `Cc1scc2c1N(C(=O)CN1CCN(C)CC1)c1ccccc1NC2=O`, for which the result in assay [1], in [2] and in [5] was inactive. Moreover, the activity change, negative = inhibition was -2.57% (inactive) in assay [3] (at 25.7 µM (top of the series)); 0.86% (inactive) and 1.7% (inactive) and 0.0907% (inactive) in assay [3] (at 57.5 µM (top of the series)). Also, the max response in assay [3] (setting [20]) was -8.48% [middle of 4 runs]. Moreover, the Potency result in assay [4] and in assay [6] was “inactive” throughout.
